The panel holds about 83,000 compounds, 20% with a hit somewhere; the sample as a whole holds those more often.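 Values shown are percent growth following 48 h exposure of cells in 96-well plates to a single concentration of compound; below 10 was considered active.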 Calls of active or inactive are those of the source.
Experiments:
Assay in all cases: NCI-60 one-dose screen, 48 h (100 = growth as untreated, 0 = no growth, -100 = all killed)
Conditions in all cases: 10 µM unless noted
[1] = system: DU-145 prostate
[2] = system: K-562 leukemia
[3] = system: MALME-3M melanoma
[4] = system: MDA-MB-231 breast
[5] = system: RXF 393 renal
[6] = system: SF-268 CNS
[7] = system: SF-295 CNS
[8] = system: SF-539 CNS
[9] = system: UACC-257 melanoma
[10] = system: M14 melanoma
[11] = system: HCT-15 colon
[12] = system: HT29 colon
[13] = system: SNB-75 CNS
[14] = system: SNB-19 CNS
[15] = system: U251 CNS
[16] = system: PC-3 prostate
[17] = system: SK-MEL-5 melanoma
[18] = system: UACC-62 melanoma
[19] = system: LOX IMVI melanoma
[20] = system: SK-MEL-28 melanoma

Measured: growth

C=CCn1c(SCC(=O)Nc2ccc(/C(C)=N/O)cc2)nnc1-c1cc(-c2ccc(S(N)(=O)=O)cc2)nc2ccccc12
inactive: [1] 105% | [2] 38.8% | [3] 88.9% | [4] 74.1% | [5] 93.5% | [6] 67.1% | [7] 98.4% | [8] 64.2% | [9] 92.7% | [10] 93.5% | [11] 96.5% | [12] 105% | [13] 54.2% | [14] 70.3% | [15] 67.2% | [16] 80.2% | [17] 65.6% | [18] 69.7% | [19] 27% | [20] 93.3%

N#Cc1nc(-c2ccccc2)oc1S(=O)(=O)N1CCN(c2ccc(F)cc2)CC1
inactive: [1] 98.8% | [3] 51.8% | [4] 83.8% | [5] 89.8% | [6] 88.8% | [7] 105% | [8] 101% | [9] 86.8% | [10] 53.5% | [11] 25.5% | [12] 46% | [13] 96.9% | [14] 87.6% | [15] 82.1% | [16] 67.5% | [17] 86.1% | [18] 75.6% | [19] 15.2% | [20] 94.7%
active: [2] 3.68%

O=S(=O)(Nc1cc(Sc2cccc3cccnc23)c(O)c2ccccc12)c1ccccc1
active: [2] -16.8% | [3] 0.404% | [6] 8.28% | [8] -9.98% | [9] -9.38% | [10] -16.5% | [12] -35.8% | [15] 6.77% | [17] -25.2% | [18] -40.1% | [19] -50.2% | [20] 0.27%
inactive: [1] 15% | [4] 25.1% | [5] 28.7% | [7] 21.7% | [11] 12.2% | [13] 65.9% | [14] 43.4% | [16] 20.9%

COc1ccc(/C=C/c2c(C(=O)/C=C/c3ccccc3)c(C)nc3ccccc23)cc1
active: [1] 5.61% | [2] 6.28% | [5] -23% | [8] -39.5% | [9] 8.08% | [11] -26.2% | [12] 1.64% | [15] -59.9% | [19] -82.3%
inactive: [3] 17.8% | [4] 31.3% | [6] 45.3% | [7] 22.1% | [10] 15.3% | [13] 29.4% | [14] 16.3% | [16] 26.9% | [17] 21.2% | [18] 19.1% | [20] 18.7%

CS(=O)(=O)Nc1cc(-c2ccc3ncc(C#N)c(Nc4ccc(F)c(Cl)c4)c3c2)cnc1Cl
inactive: [1] 10.2% | [2] 16.2% | [10] 11.2% | [14] 14.3%
active: [3] -38.6% | [4] -0.718% | [5] -39.2% | [6] 8.18% | [7] -28.2% | [8] -27.4% | [9] 4.72% | [11] 8.1% | [12] 1.84% | [13] -6.88% | [15] -15.4% | [16] 8.23% | [17] -90% | [18] -10.7% | [19] -53.7% | [20] 5.07%

COc1ccc2c(c1)CCc1[nH]nc(-c3cc(OC)c(OC)c(OC)c3)c1-2
active: [1] 7.06% | [2] 7.23% | [7] 1.46% | [8] 0.378% | [10] 4.46% | [12] 0.652% | [15] 5.42% | [17] -54.2% | [19] 5.34%
inactive: [3] 69.8% | [4] 19.2% | [5] 22.6% | [6] 17.8% | [9] 38.2% | [11] 10.3% | [13] 36.7% | [14] 28.7% | [16] 12.6% | [18] 28.8% | [20] 58%

O=C(/C=C/c1ccc(Cl)cc1)c1cccc(OCCCOc2cccc(C(=O)/C=C/c3ccc(Cl)cc3)c2)c1
inactive: [1] 113% | [2] 88.8% | [3] 109% | [4] 110% | [5] 106% | [6] 105% | [7] 100% | [8] 112% | [9] 98.6% | [10] 98.6% | [11] 90.3% | [12] 98.6% | [13] 91.5% | [14] 99.1% | [15] 86.3% | [16] 104% | [17] 102% | [18] 90% | [19] 99.1% | [20] 102%

CCCCC#Cc1c(I)n(C)c(=O)[nH]c1=O
inactive: [1] 20.8% | [6] 26.5% | [7] 92.3% | [8] 66.7% | [13] 82.6% | [14] 99.7% | [16] 60.2% | [17] 62.5%
active: [2] -43.7% | [3] -85.4% | [4] -67.7% | [5] -81.7% | [9] -48.4% | [10] -7.41% | [11] -92.5% | [12] -75.3% | [15] 2.73% | [18] -13.5% | [19] -63.7% | [20] -85.6%

CN(CCCNC(=O)Cc1ccc2ccc3cccc4ccc1c2c34)CCCNc1cc(-c2ccc3ccccc3c2)nc2ccccc12
active: [1] -90.7% | [2] -82.8% | [3] -57.7% | [4] -75.2% | [5] -24.1% | [6] -77.6% | [7] -36% | [8] -96.1% | [9] -70% | [10] -74.4% | [11] -69% | [12] -80.8% | [13] -94.6% | [14] -82.8% | [15] -49.3% | [16] -87.5% | [17] -93.1% | [18] -51.6% | [19] -54% | [20] -85.7%

COc1cc(Cl)c(C)cc1NC(=O)c1cc2ccccc2cc1O
active: [3] -8.31% | [4] -23.8% | [7] -15.1% | [9] -1.4% | [11] 9.39% | [15] 6.67% | [16] 2.12% | [17] -35.1% | [19] 2.44%
inactive: [1] 26.4% | [2] 14.5% | [5] 11.7% | [6] 24% | [8] 22.1% | [10] 24.1% | [12] 37.8% | [13] 21.4% | [14] 23.1% | [18] 14.2% | [20] 36.5%

COc1cc(C2C(C(=O)OCc3ccccc3)=C(C)NC(C)=C2C(=O)OCc2ccccc2)cc(OC)c1OC
inactive: [1] 53.9% | [2] 20.3% | [3] 18% | [4] 31.9% | [6] 37.6% | [7] 15.4% | [8] 41.3% | [9] 19.5% | [10] 21.9% | [11] 23.4% | [12] 12.3% | [13] 46.2% | [14] 42.5% | [15] 31.3% | [18] 30.2% | [19] 29.9% | [20] 41.1%
active: [5] -18.5% | [16] 9.87% | [17] 8.07%

CCOC(=O)c1cc(C(=O)c2cc(OC)c(OC)c(OC)c2)n2ccccc12
inactive: [1] 24.9% | [2] 11.5% | [3] 35.6% | [4] 37.9% | [6] 55.7% | [7] 21.3% | [9] 50.1% | [11] 29% | [13] 32.9% | [14] 43.4% | [15] 21.6% | [16] 22.1% | [17] 37.7% | [18] 37.8% | [19] 47% | [20] 72.3%
active: [5] -0.358% | [8] -6.66% | [10] -21.8% | [12] 1.16%

Cc1ccc2nc(-c3ccc(C(=O)NNC(=S)Nc4ccccc4)cc3)[nH]c2c1
inactive: [1] 102% | [2] 62.5% | [3] 94.5% | [4] 99.6% | [5] 91.1% | [6] 99.7% | [7] 90% | [8] 99.4% | [9] 102% | [10] 88.6% | [11] 87.1% | [12] 92.5% | [13] 99.9% | [14] 97.8% | [15] 103% | [16] 85% | [17] 94.2% | [18] 98.9% | [19] 87.1% | [20] 95.3%

COc1ccc(CCN2C(=O)/C(=C/c3ccc(C4Oc5ccccc5C5CC(c6ccccc6)=NN54)cc3)SC2=S)cc1 (stereo not given)
inactive: [1] 110% | [2] 100% | [3] 102% | [4] 92.3% | [5] 107% | [6] 99.2% | [7] 105% | [8] 98.5% | [9] 109% | [10] 102% | [11] 105% | [12] 105% | [13] 101% | [14] 94.2% | [15] 101% | [16] 98% | [17] 101% | [18] 97.5% | [19] 96.6% | [20] 117%

O=C(CI)NC(=O)NC(=O)NCc1ccccc1
active: [2] -59.8% | [3] -59% | [10] 6.48% | [19] -77.7%
inactive: [1] 78.2% | [4] 11.3% | [5] 48.5% | [6] 58.5% | [7] 91.6% | [8] 27.3% | [9] 83% | [11] 17.4% | [12] 17.2% | [13] 81.4% | [14] 101% | [15] 84% | [16] 93.9% | [17] 56.1% | [18] 79.3% | [20] 49.4%

CC1C=CC(OC(=O)C(C)(O)CCC(O)(C(=O)OC2CC(O)C(C(C)C)CC2(C)O)C(C)C)(C(C)C)CC1 (stereo not given)
active: [1] -89% [4.63 µM] | [2] -61.1% [4.63 µM] | [3] -71.5% [4.63 µM] | [4] -59.7% [4.63 µM] | [5] -87.3% [4.63 µM] | [6] -43.9% [4.63 µM] | [7] -86.9% [4.63 µM] | [8] -95.5% [4.63 µM] | [9] -88% [4.63 µM] | [10] -74.8% [4.63 µM] | [11] -68.5% [4.63 µM] | [12] -39.6% [4.63 µM] | [13] -45.9% [4.63 µM] | [14] -75% [4.63 µM] | [15] -94.2% [4.63 µM] | [16] -84.9% [4.63 µM] | [17] -99.8% [4.63 µM] | [18] -88.9% [4.63 µM] | [19] -88.4% [4.63 µM] | [20] -96.9% [4.63 µM]

From PubChem BioAssay (NCI)
